Source: PubChem
Sa ugtP lethal: kills S. aureus RN4220 lacking UgtP; hit rate 0.54% among 330,000; S. aureus RN4220 ugtP deletion, OD600 growth, 16 h; growth inhibition, % (test concentration not listed); in the data active = growth inhibition above about 68%;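 also: plate controls were untreated wells for no effect and antibiotic for full effect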
SSB-PriA inh: blocks PriA binding to SSB C-terminal tail | AlphaScreen SSBct-PriA binding, biotinylated peptide | hit rate 0.6% among 430,000 | inhibition, % at 33 µM; in the data active = inhibition mostly above about 37%, no sharp cut-off; inactive = mostly below about 20%;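 also: plate controls were negative control peptide for no effect and reference peptide for full effect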
RN4220 kill: S. aureus RN4220 growth inhibition | AID 1259311 | OD600, 16 h | hit rate 0.33% among 330,000 | inhibition, % (no concentration beside the values); in the data active = inhibition above about 85%;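 also: plate controls were untreated cells for no effect and reference antibiotic for full effect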
* hit, by the source's call; i = inactive; nt = no result shown; + = active, no number. Rows were chosen to be rich in hits. Some 1% of all compounds tested hit in one or more screens of this group.

SMILES	Sa ugtP lethal	SSB-PriA inh	RN4220 kill
O=[N+]([O-])c1ccccc1C=NN1CCN(c2ccccn2)CC1	0	39*	3
Cc1cc2nc3ccc(=[N+](C)C)cc-3sc2cc1N	44	83*	69
COc1ccccc1NC(=O)CSc1nnc(-c2ccc(C)cc2)n1Cc1ccco1	nt	47	nt
CN(C)c1cccc(C(=O)Nc2cnc3cc(C(F)(F)F)nn3c2)c1	nt	-1	nt
Nc1c(C(=O)NCc2ccccc2)nnn1Cc1ccccc1	3	98*	2
O=C(Nc1ccc(Cl)cc1)N(CCCN1CCOCC1)Cc1cccs1	6	-16	0
Nc1cccc(-c2csc(-c3cccnc3)n2)c1	nt	-12	nt
CCOc1ccc2nc(SCc3ccc(OC)cc3)sc2c1	90*	-17	7
O=C(C1CC1)N1CCc2ccc(NS(=O)(=O)c3ccc(F)c(Cl)c3)cc2C1	nt	4	nt
N#Cc1nc(Cc2cccc3ccccc23)oc1NCc1ccc(F)cc1	18	45*	-15
COc1ccc(C(=O)N2C(=S)NC(=O)/C2=C\c2ccc(C)cc2)cc1	100*	-6	-9
Cc1ccc(NC(=O)c2ccc(OC(=O)CCN3C(=O)c4ccccc4C3=O)cc2)cc1	3	-17	2
O=S(=O)(c1cccnc1)N1CCC(CSCc2ccco2)CC1	nt	14	nt
Cc1cccc(C(=O)CC(=O)c2cc(Cl)ccc2O)c1	100*	-7	100*
COC(CNC(=O)NCc1ccc(F)cc1)c1ccccc1Cl (stereo not drawn)	nt	3	nt
COc1ccc(C(=O)N2CCN(c3ccc(NC(=O)Cc4ccccc4)cc3)CC2)cc1	nt	4	nt
O=C(COc1ccccc1F)Nc1ccc2c(c1)CN(S(=O)(=O)c1ccccc1)CC2	nt	-8	nt
O=S(=O)(Nc1cccc2cccnc12)c1ccc(S(=O)(=O)N2CCCC2)cc1	5	45*	1
Cc1ccccc1-c1ccc(N2CCN(C(=O)c3ccccn3)CC2)nn1	nt	-17	nt
Cc1ccc(NN=C2CS(=O)(=O)N(C)c3ccsc32)cc1	93	28	99*
Cc1n[nH]c(=O)nc1NN=Cc1ccc(O)c([N+](=O)[O-])c1	8	-15	6
O=S(=O)(Nc1ccc(-c2ccc(N3CCCC3)nn2)cc1)c1ccc2c(c1)CCCC2	nt	-6	nt
Oc1cccc(Nc2c3ccccc3nc3ccccc23)c1	nt	5	nt
COc1ccc(-c2cn3c(C)c(C(=O)N(C)c4ccccc4)sc3n2)cc1	nt	38*	nt
O=C(Nc1nc(-c2ccccn2)cs1)c1ccc2ncsc2c1	nt	19	nt
SMILES	Sa ugtP lethal	SSB-PriA inh	RN4220 kill
COc1ccc(C(=O)CC(=O)C(=O)Nc2cc(C)ccc2C)cc1	-5	-3	0
CCCCN(CC)S(=O)(=O)c1ccc(C(=O)Nc2nnc(-c3cccs3)o2)cc1	95*	-10	93*
COc1ccccc1NS(=O)(=O)c1ccc(NN=Cc2ccccc2OCC(=O)O)c([N+](=O)[O-])c1	9	42*	3
O=C(NCCn1ccc(-c2cccs2)n1)C1(c2cccs2)CCCC1	nt	1	nt
COc1ccc(C(=O)NC(=S)NNC(=O)c2cnccn2)cc1	0	22	22
Cc1cccc(Nc2nc(-c3cccs3)cs2)n1	70	6	-15
CCOC(=O)C(C)Sc1nc(-c2ccccn2)ncc1OC (stereo not drawn)	-5	90*	8
CCNc1nn(CC(=O)Nc2ccc(C)c(C)c2)c(N)c1-c1nc(-c2ccc(OC)cc2)no1	nt	10	nt
Oc1ccc(CN2CCCCC2)c2cccnc12	6	99*	5
Cc1ccc(-c2n[nH]c(-c3ccccn3)n2)cc1	nt	55	nt
O=C(Cc1c(F)cccc1Cl)NCC1CCN(C(=O)c2cc3ccccc3o2)CC1	nt	-2	nt
CCCN(CCC)S(=O)(=O)c1ccc(C(=O)Nc2nnc(-c3cccs3)o2)cc1	nt	-1	nt
C=CCc1cc(/C=C2/NC(=O)N(CC)C2=O)cc(OCC)c1OCc1ccc(C(=O)O)cc1	-3	-7	20
CCCN1CCCc2cc(CCNC(=O)C(=O)Nc3ccc(OC)cc3OC)ccc21	nt	36	nt
Cc1cc(C)nc(SCc2ccc(C(=O)NN=C3CCCC3)cc2)n1	0	-8	6
COc1ccc(N/C(C)=C/C(=S)Nc2ccccc2)cc1	5	43*	-1
CC(=NNC(=S)N(Cc1ccccn1)Cc1ccccn1)c1cnccn1	nt	94*	nt
C#CCn1c(=NC(=O)CCCS(=O)(=O)c2ccc(F)cc2)sc2cc3c(cc21)OCO3	nt	-11	nt
Oc1ccc(Br)c2cccnc12	nt	52	nt
Cc1noc(C)c1Cn1cccc1-c1nc(-c2ccc(OC(F)(F)F)cc2)no1	nt	-22	nt
O=C(CSc1ncccn1)N1CCc2ccccc2C1	11	3	0
O=[N+]([O-])c1ccc(O)c(C=Nc2cccc3ncccc23)c1	66	68*	80
Cc1nc(NCCCn2ccnc2)c2ccccc2n1	3	7	5
O=C(Cc1csc(Nc2ccc(F)cc2)n1)NCCc1c[nH]c2ccccc12	nt	8	nt
CCN1/C(=C/c2sc(-c3ccccc3C)c[n+]2C)Sc2ccccc21	101*	nt	100*
SMILES	Sa ugtP lethal	SSB-PriA inh	RN4220 kill
COC(=O)c1scc(-c2ccc(C)cc2)c1S(=O)(=O)N1CCC(C(N)=O)CC1	nt	-15	nt
CCOc1ccc(C=NNc2ccc(S(=O)(=O)Nc3ccccc3C(=O)O)cc2[N+](=O)[O-])cc1OC	4	4	6
O=C(CC1CCCCN1S(=O)(=O)c1ccc(Cl)cc1)NCc1c(F)cccc1F (stereo not drawn)	nt	-10	nt
O=C(N/N=C1\C(=O)c2cccc3cccc1c23)c1ccc(O)cc1	1	nt	-19
CN(C)C1C(=O)C(C(N)=O)=C(O)[C@@]2(O)C(=O)C3=C(O)c4c(O)cccc4[C@@](C)(O)C3C(O)C12 (stereo partly drawn)	99*	nt	100*
CCOC(=O)c1c(-c2ccc(C)c(C)c2)csc1NC(=O)CSc1nnc2ccccn12	nt	3	nt
COc1cc(C=NNc2ccc(S(=O)(=O)Nc3ccccc3C(=O)O)cc2[N+](=O)[O-])ccc1O	9	49*	-3
O=C(Nc1ccccc1)N1CCC(Oc2cccc3cccnc23)CC1	nt	-21	nt
CN1CCN(N=Cc2c3ccccc3c(Cl)c3ccccc23)CC1	-16	53*	61
CC(C)(C)c1ccc(CNc2cc(N3CCOCC3)ccc2[N+](=O)[O-])cc1	92*	25	-4
CCCCN1C(=N)N([C@@H](CN2CCC[C@H]2CN2C(N)=NC[C@@H]2Cc2ccccc2)C(C)C)C[C@H]1Cc1ccccc1	nt	-27	nt
Cc1nc2c(ccc3nc(NC(=O)C4=CC5C=C([N+](=O)[O-])C=CC5S4)sc32)s1 (stereo not drawn)	nt	-4	nt
Cc1cc(N2CCOCC2)nc(N2CCN(C(=O)CCC3CCCCC3)CC2)n1	nt	1	nt
COc1ccc(OCc2nnc(SCC(=O)NCC3CCCO3)n2N)cc1 (stereo not drawn)	-1	-1	0
